Results taken from PubChem BioAssay AID1159580 (chemical genetic matrix, 2015).
The whole screen tested about 5,500 compounds, of which about 2,000 (36%) were called active. Not shown: some 18% with an inconclusive outcome. No stated cut-off is given here; in the data, active means normalized growth mostly below about 0.91 (no sharp cut-off); inconclusive means no clear call, values can overlap the other calls; inactive means mostly above about 0.92. The list shows a part of the results.

Assay: chemical genetic growth profiling, strain panel (AID 1159580);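 further: tested at 20 µM; growth read once vehicle control cultures reached saturation at 30 °C; 1 = growth at the plate median or of vehicle wells; lower values mean less growth of the strain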
Details: growth OD
[1] = S. cerevisiae deletion strains, locus YCL061C, strain MRC1, hits give low values
[2] = S. cerevisiae deletion strains, locus YHR030C, strain SLT2, hits give low values
[3] = S. cerevisiae deletion strains, locus YJL187C, strain SWE1, hits give low values
[4] = S. cerevisiae deletion strains, locus YDR150W, strain NUM1, hits give low values
[5] = S. cerevisiae deletion strains, locus YPL055C, strain LGE1, hits give low values
[6] = S. cerevisiae deletion strains, locus YPL241C, strain CIN2, hits give low values
[7] = S. cerevisiae deletion strains, locus YAL013W, strain DEP1, hits give low values
[8] = S. cerevisiae deletion strains, locus YBR229C, strain ROT2, hits give low values
[9] = S. cerevisiae deletion strains, locus YDL101C, strain DUN1, hits give low values
[10] = S. cerevisiae deletion strains, locus YDL134C, strain PPH21, hits give low values
[11] = S. cerevisiae deletion strains, locus YEL061C, strain CIN8, hits give low values
[12] = S. cerevisiae deletion strains, locus YGR078C, strain PAC10, hits give low values
[13] = S. cerevisiae deletion strains, locus YHR087W, strain rtc3, hits give low values
[14] = S. cerevisiae deletion strains, locus YJR043C, strain POL32, hits give low values
[15] = S. cerevisiae deletion strains, locus YJR075W, strain HOC1, hits give low values
[16] = S. cerevisiae deletion strains, locus YKL190W, strain CNB1, hits give low values
[17] = S. cerevisiae deletion strains, locus YLR039C, strain RIC1, hits give low values
[18] = S. cerevisiae deletion strains, locus YLR058C, strain SHM2 (second series), hits give low values
[19] = S. cerevisiae deletion strains, locus YLR085C, strain ARP6, hits give low values
[20] = S. cerevisiae deletion strains, locus YLR262C, strain YPT6, hits give low values
[21] = S. cerevisiae deletion strains, locus YML094W, strain GIM5, hits give low values
[22] = S. cerevisiae deletion strains, locus YMR219W, strain ESC1, hits give low values
[23] = S. cerevisiae deletion strains, locus YMR263W, strain SAP30, hits give low values
[24] = S. cerevisiae deletion strains, locus YMR307W, strain GAS1, hits give low values
[25] = S. cerevisiae deletion strains, locus YNL153C, strain GIM3, hits give low values
[26] = S. cerevisiae deletion strains, locus YNL298W, strain CLA4 (second series), hits give low values
[27] = S. cerevisiae deletion strains, locus YNL322C, strain KRE1, hits give low values
[28] = S. cerevisiae deletion strains, locus YNR030W, strain Alg12, hits give low values
[29] = S. cerevisiae deletion strains, locus YPR135W, strain CTF4, hits give low values

Measured: normalized growth

OC[C@@H](O)C(O[C@@H]1O[C@H](CO)[C@H](O)[C@H](O)[C@H]1O)[C@H](O)[C@@H](O)CO (some centres undefined)
inactive: S. cerevisiae deletion strains, locus YAL021C, strain ccr4, hits give low values 0.969 | S. cerevisiae deletion strains, locus YAL026C, strain drs2, hits give low values 0.99 | S. cerevisiae deletion strains, locus YAL030W, strain snc1, hits give low values 0.986 | S. cerevisiae deletion strains, locus YBL061C, strain skt5, hits give low values 0.993 | S. cerevisiae deletion strains, locus YBR009C, strain hhf1, hits give low values 0.991 | S. cerevisiae deletion strains, locus YBR023C, strain chs3, hits give low values 0.984 | S. cerevisiae deletion strains, locus YBR171W, strain sec66, hits give low values 0.98 | S. cerevisiae deletion strains, locus YBR279W, strain paf1, hits give low values 0.981 | S. cerevisiae deletion strains, locus YCL011C, strain gbp2, hits give low values 0.995 | S. cerevisiae deletion strains, locus YCL016C, strain dcc1, hits give low values 0.983 | [1] 0.994 | S. cerevisiae deletion strains, locus YCL069W, strain vba3, hits give low values 0.99 | S. cerevisiae deletion strains, locus YCR088W, strain abp1, hits give low values 0.98 | S. cerevisiae deletion strains, locus YDL005C, strain med2, hits give low values 0.979 | S. cerevisiae deletion strains, locus YDL040C, strain nat1, hits give low values 0.988 | S. cerevisiae deletion strains, locus YDR001C, strain nth1, hits give low values 0.99 | S. cerevisiae deletion strains, locus YDR069C, strain doa4, hits give low values 0.981 | S. cerevisiae deletion strains, locus YDR137W, strain rgp1, hits give low values 1 | S. cerevisiae deletion strains, locus YDR159W, strain sac3, hits give low values 0.982 | S. cerevisiae deletion strains, locus YDR195W, strain ref2 0.963 | S. cerevisiae deletion strains, locus YDR297W, strain sur2, hits give low values 0.987 | S. cerevisiae deletion strains, locus YDR334W, strain swr1, hits give low values 0.98 | S. cerevisiae deletion strains, locus YDR335W, strain msn5, hits give low values 0.987 | S. cerevisiae deletion strains, locus YDR392W, strain spt3, hits give low values 0.992 | S. cerevisiae deletion strains, locus YEL003W, strain gim4, hits give low values 1.01 | S. cerevisiae deletion strains, locus YEL037C, strain rad23, hits give low values 0.991 | S. cerevisiae deletion strains, locus YEL061C, strain CIN8 (second series), hits give low values 0.995 | S. cerevisiae deletion strains, locus YER015W, strain faa2, hits give low values 0.991 | S. cerevisiae deletion strains, locus YER016W, strain bim1, hits give low values 0.988 | S. cerevisiae deletion strains, locus YER111C, strain swi4, hits give low values 0.996 | S. cerevisiae deletion strains, locus YER155C, strain BEM2 (second series), hits give low values 0.976 | S. cerevisiae deletion strains, locus YFR010W, strain ubp6, hits give low values 0.975 | S. cerevisiae deletion strains, locus YGL167C, strain pmr1, hits give low values 0.986 | S. cerevisiae deletion strains, locus YGL173C, strain kem1, hits give low values 0.981 | S. cerevisiae deletion strains, locus YGL227W, strain vid30, hits give low values 0.99 | S. cerevisiae deletion strains, locus YGL240W, strain doc1, hits give low values 0.999 | S. cerevisiae deletion strains, locus YGL253W, strain hxk2, hits give low values 0.989 | S. cerevisiae deletion strains, locus YHR013C, strain ard1, hits give low values 0.989 | S. cerevisiae deletion strains, locus YHR027C, strain rpn1, hits give low values 1 | [2] 0.976 | S. cerevisiae deletion strains, locus YHR079C, strain IRE1, hits give low values 0.974 | S. cerevisiae deletion strains, locus YHR142W, strain chs7, hits give low values 0.983 | S. cerevisiae deletion strains, locus YJL092W, strain hpr5, hits give low values 0.989 | S. cerevisiae deletion strains, locus YJL095W, strain BCK1 (second series), hits give low values 0.98 | S. cerevisiae deletion strains, locus YJL095W, strain BCK1, hits give low values 1.03 | S. cerevisiae deletion strains, locus YJL115W, strain asf1, hits give low values 0.978 | S. cerevisiae deletion strains, locus YJL129C, strain trk1, hits give low values 0.985 | S. cerevisiae deletion strains, locus YJL154C, strain vps35, hits give low values 0.991 | S. cerevisiae deletion strains, locus YJL164C, strain tpk1, hits give low values 0.996 | S. cerevisiae deletion strains, locus YJL166W, strain qcr8, hits give low values 0.987 | [3] 0.991 | S. cerevisiae deletion strains, locus YJR066W, strain TOR1, hits give low values 0.926 | S. cerevisiae deletion strains, locus YKL160W, strain elf1, hits give low values 0.991 | S. cerevisiae deletion strains, locus YKR026C, strain gcn3, hits give low values 0.985 | S. cerevisiae deletion strains, locus YKR091W, strain srl3, hits give low values 0.983 | S. cerevisiae deletion strains, locus YLL001W, strain dnm1, hits give low values 1 | S. cerevisiae deletion strains, locus YLL026W, hits give low values 0.989 | S. cerevisiae deletion strains, locus YLL041C, strain sdh2, hits give low values 0.992 | S. cerevisiae deletion strains, locus YLR027C, strain aat2, hits give low values 0.991 | S. cerevisiae deletion strains, locus YLR113W, strain HOG1, hits give low values 1.04 | S. cerevisiae deletion strains, locus YLR221C, strain rsa3, hits give low values 0.994 | S. cerevisiae deletion strains, locus YLR258W, strain gsy2, hits give low values 0.989 | S. cerevisiae deletion strains, locus YLR262C, strain YPT6 (second series), hits give low values 1 | S. cerevisiae deletion strains, locus YLR320W, strain mms22, hits give low values 0.98 | S. cerevisiae deletion strains, locus YLR342W, strain FKS1, hits give low values 0.987 | S. cerevisiae deletion strains, locus YLR357W, strain rsc2, hits give low values 0.959 | S. cerevisiae deletion strains, locus YLR370C, strain arc18, hits give low values 0.994 | S. cerevisiae deletion strains, locus YLR384C, strain iki3, hits give low values 0.983 | S. cerevisiae deletion strains, locus YML120C, strain ndi1, hits give low values 0.995 | S. cerevisiae deletion strains, locus YMR058W, strain fet3, hits give low values 0.99 | S. cerevisiae deletion strains, locus YMR125W, strain sto1, hits give low values 0.981 | S. cerevisiae deletion strains, locus YMR129W, hits give low values 0.995 | S. cerevisiae deletion strains, locus YMR205C, strain PFK2, hits give low values 0.994 | S. cerevisiae deletion strains, locus YMR231W, strain pep5, hits give low values 0.967 | S. cerevisiae deletion strains, locus YNL071W, strain lat1, hits give low values 0.985 | S. cerevisiae deletion strains, locus YNL183C, strain NPR1, hits give low values 0.934 | S. cerevisiae deletion strains, locus YNL209W, strain ssb2, hits give low values 1.01 | S. cerevisiae deletion strains, locus YNL248C, strain rpa49, hits give low values 0.991 | S. cerevisiae deletion strains, locus YNL322C, strain KRE1 (second series), hits give low values 0.986 | S. cerevisiae deletion strains, locus YNR049C, strain mso1, hits give low values 0.981 | S. cerevisiae deletion strains, locus YOR001W, strain rrp6, hits give low values 0.989 | S. cerevisiae deletion strains, locus YOR070C, strain gyp1, hits give low values 0.996 | S. cerevisiae deletion strains, locus YOR080W, strain dia2, hits give low values 0.981 | S. cerevisiae deletion strains, locus YOR083W, strain WHI5, hits give low values 0.986 | S. cerevisiae deletion strains, locus YOR106W, strain vam3, hits give low values 0.988 | S. cerevisiae deletion strains, locus YOR231W, strain MKK1, hits give low values 0.976 | S. cerevisiae deletion strains, locus YOR265W, strain rbl2, hits give low values 1 | S. cerevisiae deletion strains, locus YOR270C, strain vph1, hits give low values 1.01 | S. cerevisiae deletion strains, locus YOR290C, strain snf2, hits give low values 0.998 | S. cerevisiae deletion strains, locus YPL051W, strain arl3, hits give low values 1.01 | S. cerevisiae deletion strains, locus YPL078C, strain atp4, hits give low values 0.997 | S. cerevisiae deletion strains, locus YPL106C, strain sse1, hits give low values 0.969 | S. cerevisiae deletion strains, locus YPL240C, strain hsp82, hits give low values 0.988 | S. cerevisiae deletion strains, locus YPL256C, strain CLN2, hits give low values 0.986

O=C(O)CCC/C=C\C[C@@H]1[C@@H](/C=C/[C@H](O)C2Cc3ccccc3C2)[C@@H](F)C[C@@H]1O
inactive: S. cerevisiae deletion strains, locus YAL040C, strain CLN3, hits give low values 0.995 | S. cerevisiae deletion strains, locus YCL061C, strain MRC1 (second series), hits give low values 0.998 | [4] 1.01 | S. cerevisiae deletion strains, locus YDR363W, strain ESC2, hits give low values 0.993 | S. cerevisiae deletion strains, locus YER002W, strain NOP16, hits give low values 0.988 | S. cerevisiae deletion strains, locus YNL175C, strain NOP13, hits give low values 0.982 | S. cerevisiae deletion strains, locus YNL197C, strain WHI3, hits give low values 0.989 | S. cerevisiae deletion strains, locus YNL224C, strain SQS1, hits give low values 0.969 | S. cerevisiae deletion strains, locus YOR083W, strain WHI5 (second series), hits give low values 1.02 | [5] 0.99 | [6] 0.996

COC(=O)c1c(OC)ccc(N=CNO)c1OC
inactive: [7] 1 | [8] 0.982 | [9] 0.993 | [10] 1.01 | [4] 0.962 | [11] 1.01 | [12] 1 | [2] 1.05 | [13] 0.986 | [3] 0.985 | [14] 1 | [15] 0.976 | [16] 1.01 | [17] 1.02 | [18] 1 | [19] 0.999 | [20] 0.997 | [21] 0.993 | [22] 0.999 | [23] 0.926 | [24] 0.94 | [25] 0.989 | [26] 1.03 | [27] 1 | [28] 0.996 | [5] 0.888 | [6] 1.01 | [29] 1.07 | S. cerevisiae strains, strain wild type, hits give low values 1.03

Cc1cc(N=CNO)c2ccccc2n1
inactive: [7] 1 | [8] 0.994 | [1] 0.976 | [9] 0.966 | [10] 0.997 | [4] 0.938 | [11] 0.999 | [12] 0.981 | S. cerevisiae deletion strains, locus YGR229C, strain SMI1, hits give low values 1.01 | [2] 0.869 | [13] 1.04 | [14] 0.959 | [15] 1 | [16] 0.997 | [17] 0.959 | [18] 0.989 | [19] 0.932 | [20] 0.988 | [21] 1.01 | [22] 1 | [23] 0.994 | [24] 1.19 | S. cerevisiae deletion strains, locus YNL128W, strain TEP1, hits give low values 0.966 | [25] 0.987 | [26] 0.919 | [27] 0.962 | [28] 0.982 | [5] 1.04 | [6] 0.966 | [29] 0.955
